The text below walks through data of PubChem BioAssay (EPA / NIEHS).

Where “and” joins values, the source holds several entries; their conditions need not be identical. Equal values may be shown once. Inconclusive results are not listed. Calls of active or inactive are those of the source. How the source made its calls, unless noted: active means hit-call score of the fitted dose curve at least 0.9, where 1 is the maximum; inactive means score below 0.9.

The nature of assay [1]: ATG_NFI_CIS: Attagene CIS-FACTORIAL HepG2 Assay for human Nuclear Factor I (NFI) (AID 2282989). The note with it: HepG2 cis-regulatory reporter, NFI response element transcription; actives raise or lower the signal. A digest of the protocol:
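HepG2, transient MRTU, 24 h exposure; RNA→cDNA→PCR→FAM label→HpaI→CE fluorescence. Bidirectional fit, DMSO = baseline.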

The target of assay [2] is Myc proto-oncogene protein (Homo sapiens) (UniProt P01106). Description: ATG_Myc_CIS: Attagene CIS-FACTORIAL HepG2 Assay for human Myelocytomatosis (Myc) Proto-Oncogene Transcription Factor (AID 2282990). The note with it: HepG2, Attagene cis-reporter transcription factor activity; actives raise or lower the signal. A digest of the protocol: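 Cells of the HepG2 human liver line bear multiple cis-driven reporter transcription units. Reporter mRNA after 24 h exposure is reverse-transcribed, amplified, labelled and resolved by capillary electrophoresis, with gain- or loss-of-signal fitting relative to DMSO.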

Assay [3] is described as follows: ATG_NRF2_ARE_CIS: Attagene CIS-FACTORIAL HepG2 Assay for human Nuclear Factor Erythroid 2 Related Factor 2 (NFR2) response to Antioxidant Response Elements (ARE) (AID 2282992).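 On AC50: reporter mRNA level measured by RT-PCR and capillary electrophoresis fluorescence.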 The note with it: HepG2 Attagene ARE/NRF2 reporter, transcription factor activity; actives raise or lower the signal. A digest of the protocol: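 Cis-factorial assay: transfected HepG2 reporter library, 24 h dosing, mRNA readout via RT-PCR/CE; DMSO-referenced bidirectional analysis.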

Assay [4] in a line: ATG_Oct_MLP_CIS: Attagene CIS-FACTORIAL HepG2 Assay for human Octamer-Binding Transcription Factor (Oct) (AID 2282993). The note with it: HepG2 Attagene cis-factorial Oct reporter, mRNA; actives raise or lower the signal. A digest of the protocol: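 Multiplexed cis-reporter assay in human liver HepG2 cells, 24 h incubation. Reporter RNA amplified and labelled, then resolved by capillary electrophoresis; DMSO serves as negative control and baseline.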

The target of assay [5] is Cellular tumor antigen p53 (Homo sapiens) (UniProt P04637). Description: ATG_p53_CIS: Attagene CIS-FACTORIAL HepG2 Assay for human p53 Transcription Factor (AID 2282994). The note with it: HepG2 p53 cis-element reporter, Attagene mRNA; actives raise or lower the signal. A digest of the protocol:
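Using HepG2 hepatoma cells carrying cis-acting multiplexed reporters, mRNA induction is detected after a 24 h exposure. Gain- and loss-of-signal responses are fitted relative to DMSO-treated cells.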

For assay [6], the target named is human Peroxisome Proliferator-activated Receptor alpha (PPARa), PPARA (gene 5465) (UniProt Q07869). The assay can be described thus: ATG_PPARa_TRANS: Attagene TRANS-FACTORIAL HepG2 Assay for human Peroxisome Proliferator-activated Receptor alpha (PPARa) (AID 2283001; active means hit-call score of the fitted dose curve at least 0.9, where 1 is the maximum;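 on AC50: potency for gain of reporter signal over DMSO so agonist or activator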). Put shortly:
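Read-out is fluorescence of reporter cDNA fragments resolved by capillary electrophoresis after RT-PCR. Human HepG2 liver cells carried transfected PPARa-Gal4 chimera and GAL4-UAS reporter units, treated 24 h; activity scored as increase over DMSO.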

A short description of assay [7]: BSK_3C_TissueFactor: BioMAP Diversity Plus: 3C Assay for Tissue Factor Biomarker Activity (AID 2282997). The note with it: BioMAP 3C HUVEC, tissue factor biomarker readout; actives raise or lower the signal. A digest of the protocol:
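Dosing of human umbilical vein endothelial cells preceded a 24 h incubation. Tissue Factor was then read by ELISA, with increases and decreases both scored relative to DMSO controls.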

Assay [8] can be described thus: BSK_3C_uPAR: BioMAP Diversity Plus: 3C Assay for Urokinase-type plasminogen activator receptor (uPAR) Biomarker Activity (AID 2282998). The note with it: BioMAP 3C HUVEC, uPAR biomarker ELISA; actives raise or lower the signal. A digest of the protocol:
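Dose primary human umbilical vein endothelial cells, incubate 24 h, measure cell-surface uPAR by ELISA, then fit the signal in both directions against the DMSO negative control.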

Assay [9] can be described thus: BSK_4H_Eotaxin3: BioMAP Diversity Plus: 4H Assay for Eotaxin 3 Biomarker Activity (AID 2283000).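 On outcome: CCL26 protein level quantified by ELISA in parallel with SRB cytotoxicity check.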 The note with it: primary human endothelial cells (HUVEC); actives raise or lower the signal. A digest of the protocol:
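Human umbilical vein endothelial cells (BSK_4H system) dosed with test chemical; Eotaxin-3 (CCL26) measured by ELISA 24 h after dosing. Bidirectional curve fitting relative to DMSO negative control as baseline.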

Cellular tumor antigen p53 (Homo sapiens), sequence (P04637 whole entry, looked up): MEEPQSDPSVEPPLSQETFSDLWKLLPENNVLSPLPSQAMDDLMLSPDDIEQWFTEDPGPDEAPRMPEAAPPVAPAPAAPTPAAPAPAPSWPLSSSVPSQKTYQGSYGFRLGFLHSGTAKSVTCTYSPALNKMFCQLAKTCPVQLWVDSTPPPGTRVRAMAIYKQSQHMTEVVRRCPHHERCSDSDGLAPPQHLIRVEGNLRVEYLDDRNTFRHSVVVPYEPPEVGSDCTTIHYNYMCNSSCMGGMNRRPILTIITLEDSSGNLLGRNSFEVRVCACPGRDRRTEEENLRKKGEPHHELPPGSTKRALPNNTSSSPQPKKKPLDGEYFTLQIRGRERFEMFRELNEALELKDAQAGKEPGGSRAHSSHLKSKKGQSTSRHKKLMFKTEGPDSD
Myc proto-oncogene protein (Homo sapiens), sequence (P01106 whole entry, looked up): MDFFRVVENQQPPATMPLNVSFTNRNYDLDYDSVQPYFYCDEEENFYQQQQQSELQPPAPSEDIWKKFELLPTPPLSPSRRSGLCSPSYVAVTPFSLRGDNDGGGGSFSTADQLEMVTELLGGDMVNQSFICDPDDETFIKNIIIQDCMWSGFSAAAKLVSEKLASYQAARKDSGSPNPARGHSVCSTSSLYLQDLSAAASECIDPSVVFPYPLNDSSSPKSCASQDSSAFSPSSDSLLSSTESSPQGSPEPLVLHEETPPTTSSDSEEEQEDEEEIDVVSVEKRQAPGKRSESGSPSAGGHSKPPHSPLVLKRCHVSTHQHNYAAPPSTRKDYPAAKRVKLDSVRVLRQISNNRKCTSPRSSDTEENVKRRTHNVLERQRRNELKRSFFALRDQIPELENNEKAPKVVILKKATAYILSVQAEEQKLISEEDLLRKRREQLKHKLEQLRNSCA
human Peroxisome Proliferator-activated Receptor alpha (PPARa), PPARA (gene 5465), sequence (Q07869 whole entry, looked up, the tested form may be a part): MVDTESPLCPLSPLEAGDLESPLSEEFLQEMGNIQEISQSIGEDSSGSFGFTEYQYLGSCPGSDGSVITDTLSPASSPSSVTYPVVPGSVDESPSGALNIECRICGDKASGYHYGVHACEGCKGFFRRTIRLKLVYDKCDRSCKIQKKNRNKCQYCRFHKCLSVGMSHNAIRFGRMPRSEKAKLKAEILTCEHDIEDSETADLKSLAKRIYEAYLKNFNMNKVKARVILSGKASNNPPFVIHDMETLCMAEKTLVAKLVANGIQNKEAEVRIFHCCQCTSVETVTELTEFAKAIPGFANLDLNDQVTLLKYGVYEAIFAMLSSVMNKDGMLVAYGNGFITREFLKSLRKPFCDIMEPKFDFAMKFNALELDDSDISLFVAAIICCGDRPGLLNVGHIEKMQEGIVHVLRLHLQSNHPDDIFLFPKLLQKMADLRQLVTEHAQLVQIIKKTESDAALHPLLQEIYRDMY

Turning to `COc1cc(NC(=O)CC(C)=O)c(OC)cc1Cl`, the compound was called inactive in [1], in assay [2], in assay [3], in assay [4], in assay [5] and in assay [6].
On to `CCCCCCCCCCCCCCCC[n+]1ccccc1`, for which the call in [1], in [3], in [4] and in assay [6] was inactive. In addition, in assay [2], the half-maximal activity concentration (AC50) was 20 µM (active).
Turning to `Cc1c(C)c([N+](=O)[O-])c(C(C)(C)C)c([N+](=O)[O-])c1C`, the compound was called inactive in [1], in [2], in assay [4] and in [5].
Consider `O=C(O)CCCCCCCCCC(=O)O`, for which the call in [1], in assay [2], in [3], in assay [4], in assay [5] and in [6] was inactive.
For `C=CC(=O)OCCOC(=O)C=C`, the compound was classed as inactive in assay [1], in assay [2], in [3] and in [6]. In addition, the AC50 in assay [4] was 26.3 µM (active).
On to `CC1OC1C1CCC2(C)OC2C1` (stereo not given), for which the compound was classed as inactive in assay [1], in assay [2], in assay [4], in [7], in [8] and in assay [9]. Also, the half-maximal activity concentration (AC50) in assay [3] was 100 µM (active).
Take `Nc1ccc2cc3ccccc3cc2c1`: the compound was called inactive in [1], in assay [2], in [4] and in [6]. For the same compound, the AC50 in [3] was 47 µM (active).
`NC(CO)(CO)CO`: the call in assay [1], in assay [2], in [3], in [4] and in assay [6] was inactive.
For `O=C(c1ccccc1)c1ccc(O)c(O)c1O`, the compound was classed as inactive in assay [1], in assay [2], in assay [4], in assay [5] and in assay [6]. Further, the AC50 in assay [3] was 61.6 µM (active).
Turning to `c1ccc2c(c1)ccc1ncccc12`, the compound was classed as inactive in assay [1] and in [6]. The AC50 is 26.7 µM (active) in assay [2]; 148 µM (active) in [3]; 8 µM (active) in assay [7]; 13.4 µM (active) in [8]; 20 µM (active) in assay [9].
In the case of `CCCCCCCCCCCCCCCC[N+](C)(C)CC`, the result in [1] and in assay [4] was inactive. The concentration at half-maximal activity (AC50) in assay [2] was 8.97 µM (active); in assay [5], 11.8 µM (active); in assay [7], 12.1 µM (active); in [8] it was 0.65 µM (active); in assay [9] it was 2.24 µM (active); in [6] it was 13.3 µM (active).
As to `Cc1ccc(N)c([N+](=O)[O-])c1`, the compound was classed as inactive in assay [1], in assay [2], in assay [3], in assay [4] and in assay [6].
Take `COc1ccc2nc(N)sc2c1`: the compound was called inactive in assay [1], in [2], in [4], in assay [7], in [8] and in assay [9]. Also, in [6], the compound was called inactive. For the same compound, the AC50 in assay [3] was 13.9 µM (active).
Turning to `O=C1CCCCCN1SSN1CCCCCC1=O`, the AC50 in assay [1] is 153 µM (active); in assay [3], 42.9 µM (active). In addition, the result in assay [2], in [4] and in assay [6] was inactive.
On to `CNC(=S)NN`, for which the outcome in [1], in assay [2], in assay [4] and in assay [5] was inactive.
For the compound `CCCCCCCCO[C@@H]1O[C@H](CO)[C@@H](O)[C@H](O)[C@H]1O`, the compound was called inactive in [1], in assay [2], in assay [3], in [4] and in [6].
Consider `[Cl][In]([Cl])[Cl]`, for which the call in assay [1], in [2], in assay [4], in [5] and in assay [6] was inactive.
`O=C1CCCCCCCCCCCCCCCO1`: the result in assay [1], in assay [2], in [4] and in [5] was inactive. In addition, the half-maximal activity concentration (AC50) in [3] is 65.2 µM (active); in [6], 54 µM (active).
For `c1ccc2c(c1)ccc1cc3c(ccc4ccccc43)cc12`, the call in assay [1], in [2], in assay [5], in assay [8] and in [6] was inactive. For the same compound, the concentration at half-maximal activity (AC50) was 0.12 µM (active) in assay [3]; 15 nM (active) and 41.3 nM (active) in assay [7]; 15 nM (active) and 37.3 nM (active) in assay [9].
Turning to `Cc1ccc(OC(=O)CC(C)C)cc1`, the compound was classed as inactive in assay [1], in assay [2] and in [4].
`CCCCCc1ccc(Cl)cc1`: the result in assay [1], in assay [2] and in assay [5] was inactive. Moreover, the AC50 in assay [3] was 120 µM (active).
Turning to `O=S(=O)(O)CC(O)CCl` (stereo not given), the outcome in assay [1], in assay [2], in assay [4], in [5] and in assay [6] was inactive. Further, the AC50 in assay [3] was 30 µM (active).
`CCOC(=O)Cc1cccc2ccccc12`: the result in assay [1], in assay [2], in [3], in assay [4] and in assay [6] was inactive.
Regarding `CCCCCC/C=C/C=O`, the compound was called inactive in assay [1] and in assay [2]. Besides, the results for the half-maximal activity concentration (AC50) in assay [3] and in assay [6] were 47.7 µM (active) and 66.3 µM (active), respectively.
With `CC/C=C\C/C=C\C/C=C\CCCCCCCC(=O)O`, the compound was classed as inactive in [1] and in [2]. Also, the half-maximal activity concentration (AC50) in [3] was 48.2 µM (active); in assay [6], 42.3 µM (active).
On to `C[Si](C)(C)O[Si](O)(O)O`, for which the compound was called inactive in [1], in assay [2], in [4] and in assay [6].
In the case of `CCN(CCC#N)c1ccc(N=Nc2c(Cl)cc([N+](=O)[O-])cc2Cl)cc1`, the compound was classed as inactive in assay [1], in assay [2], in assay [3], in [4], in assay [5] and in [6].
Turning to `O=c1c2ccccc2nnn1CCl`, the call in assay [1], in [2], in [4] and in assay [5] was inactive.
For the compound `CCOC(=O)c1ccc(N(C)C)cc1`, the outcome in assay [1], in assay [2], in [3], in assay [4] and in assay [6] was inactive.
Regarding `C=C(C)C(=O)OCCO`, the result in [1], in assay [2], in assay [3], in [4] and in [6] was inactive.
As for `CC(CC=O)c1ccccc1` (stereo not given), the result in assay [1], in assay [2] and in [5] was inactive. The AC50 in assay [3] was 121 µM (active).
Regarding `COc1c2ccoc2cc2oc(=O)ccc12`, the compound was classed as inactive in assay [1], in assay [2], in assay [3], in assay [4] and in assay [6].
For the compound `c1ccc(CNCc2ccccc2)cc1`, the compound was called inactive in assay [1], in assay [2], in [3], in [4], in [5] and in [6].
Consider `NNC(=O)c1cccc(C(=O)NN)c1`, for which the compound was classed as inactive in assay [1], in assay [2], in [3] and in assay [5].
Consider `Cc1ccc(N/N=c2\c(=O)cc/c(=N/Nc3ccc(S(=O)(=O)O)cc3)c2=O)c(C)c1`, for which the outcome in assay [1], in assay [2], in [4], in [5] and in assay [6] was inactive.
For `CC1=NN(c2cc(S(=O)(=O)O)ccc2Cl)C(=O)C1N=Nc1ccccc1` (stereo not given), the compound was called inactive in assay [1], in [2], in [3], in [4] and in [6].
In the case of `CCCCCCCC[N+](C)(CCCCCCCC)CCCCCCCC`, the compound was called inactive in assay [1], in assay [2], in assay [4] and in assay [6]. The AC50 in assay [3] is 1.59 µM (active).
As to `CCCCCCOC(=O)C(C)CC` (stereo not given), the call in [1], in assay [2], in assay [4] and in [5] was inactive.
For the compound `Nc1nc2ccccc2[nH]1`, the call in assay [1], in assay [2], in [3], in [4], in assay [5] and in [6] was inactive.
As to `Cc1ccc(C(C)(C)C)cc1`, the compound was classed as inactive in assay [1], in assay [2], in [3], in [4], in [5] and in assay [6].
